# Test results as given in article PMC7862700, “An all-to-all approach to the identification of sequence-specific readers for epigenetic DNA modifications on cytosine”.
# Tests used:
# Test in all cases: DAPPL (digital affinity profiling via proximity ligation, sequencing); 10 mM Tris-HCl pH 7.5, 50 mM NaCl, 1 mM DTT, 4% glycerol, room temperature, 30 min; GST-TFs on glutathione beads, 16-mer random dsDNA library, 0.1% formaldehyde crosslink after washing; high values mean tight binding
# FEV = biological target: T1, FEV (Homo sapiens, UniProt Q99581 1-238); settings: protein: recombinant; tags: N-terminal GST; dsDNA, one strand shown
# T1 sequence: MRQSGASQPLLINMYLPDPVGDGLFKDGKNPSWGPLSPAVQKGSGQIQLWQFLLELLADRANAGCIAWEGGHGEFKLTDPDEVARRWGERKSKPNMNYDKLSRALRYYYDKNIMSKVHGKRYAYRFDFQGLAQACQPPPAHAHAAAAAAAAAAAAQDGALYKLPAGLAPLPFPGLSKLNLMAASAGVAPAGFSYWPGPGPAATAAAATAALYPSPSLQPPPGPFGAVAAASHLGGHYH
# How it was run: (§1)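 Binding signal is each hexamer's read frequency for a factor divided by its frequency in the tag-only sample. The factors were GST-fused human transcription factors from yeast, captured on glutathione beads, DNA-barcoded and pooled with that sample. Pools were incubated with 200 nmole of a random double-stranded 16-mer DNA library in Tris/NaCl/DTT/glycerol buffer at room temperature for 30 min, then washed, crosslinked with 0.1% formaldehyde, proximity-ligated with BsaI/T4 ligase (1 h, 37 °C), PCR-amplified and sequenced on an Illumina NextSeq500.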
# ETV5 = ETV5 (Homo sapiens, UniProt P41161 1-510); settings: protein: recombinant; tags: N-terminal GST; dsDNA, one strand shown
# Sequence of ETV5 (P41161 whole entry): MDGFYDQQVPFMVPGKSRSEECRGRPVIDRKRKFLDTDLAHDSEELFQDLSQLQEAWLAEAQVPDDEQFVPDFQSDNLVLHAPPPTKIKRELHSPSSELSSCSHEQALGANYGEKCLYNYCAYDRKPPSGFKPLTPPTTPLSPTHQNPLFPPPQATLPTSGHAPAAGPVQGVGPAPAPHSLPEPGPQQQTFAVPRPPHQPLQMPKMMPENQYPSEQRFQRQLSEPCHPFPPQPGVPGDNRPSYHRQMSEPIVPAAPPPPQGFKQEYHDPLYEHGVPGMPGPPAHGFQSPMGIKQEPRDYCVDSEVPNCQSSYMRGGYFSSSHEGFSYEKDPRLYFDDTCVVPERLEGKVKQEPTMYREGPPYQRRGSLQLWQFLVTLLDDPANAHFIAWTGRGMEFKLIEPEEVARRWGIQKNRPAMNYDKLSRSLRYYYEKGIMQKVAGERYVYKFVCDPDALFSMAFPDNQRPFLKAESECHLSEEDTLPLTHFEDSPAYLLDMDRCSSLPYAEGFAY
# How it was run: as §1
# HSF1 = HSF1 (Homo sapiens, UniProt Q00613 1-529); settings: protein: recombinant; tags: N-terminal GST; chain copies: 3; dsDNA, one strand shown
# Sequence of HSF1 (Q00613 whole entry): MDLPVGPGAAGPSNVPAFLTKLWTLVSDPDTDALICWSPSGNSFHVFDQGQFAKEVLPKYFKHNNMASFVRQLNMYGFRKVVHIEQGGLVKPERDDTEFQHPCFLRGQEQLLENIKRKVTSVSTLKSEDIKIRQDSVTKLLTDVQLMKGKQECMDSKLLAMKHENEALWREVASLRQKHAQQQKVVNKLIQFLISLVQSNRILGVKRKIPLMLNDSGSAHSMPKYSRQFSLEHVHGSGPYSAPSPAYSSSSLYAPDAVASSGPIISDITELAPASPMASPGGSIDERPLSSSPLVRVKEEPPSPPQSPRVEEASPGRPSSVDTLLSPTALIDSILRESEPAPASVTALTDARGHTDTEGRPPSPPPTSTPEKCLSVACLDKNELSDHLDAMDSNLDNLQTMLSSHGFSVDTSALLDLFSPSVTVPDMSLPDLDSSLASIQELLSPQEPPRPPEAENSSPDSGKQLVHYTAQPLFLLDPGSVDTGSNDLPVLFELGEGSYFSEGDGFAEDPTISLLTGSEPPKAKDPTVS
# How it was run: as §1
# SPIC = biological target: T2, SPIC (Homo sapiens, UniProt Q8N5J4 1-248); settings: protein: recombinant; tags: N-terminal GST; dsDNA, one strand shown
# T2 sequence: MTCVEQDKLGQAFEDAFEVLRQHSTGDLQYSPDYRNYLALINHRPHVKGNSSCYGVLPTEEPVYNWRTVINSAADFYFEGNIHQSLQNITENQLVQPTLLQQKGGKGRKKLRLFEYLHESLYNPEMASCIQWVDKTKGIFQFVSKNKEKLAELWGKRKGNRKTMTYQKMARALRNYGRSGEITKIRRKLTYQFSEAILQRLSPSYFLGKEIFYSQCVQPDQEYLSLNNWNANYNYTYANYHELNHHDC
# How it was run: as §1
# ELF4 = ELF4 (Homo sapiens, UniProt Q99607 1-663); settings: protein: recombinant; tags: N-terminal GST; dsDNA, one strand shown
# Sequence of ELF4 (Q99607 whole entry): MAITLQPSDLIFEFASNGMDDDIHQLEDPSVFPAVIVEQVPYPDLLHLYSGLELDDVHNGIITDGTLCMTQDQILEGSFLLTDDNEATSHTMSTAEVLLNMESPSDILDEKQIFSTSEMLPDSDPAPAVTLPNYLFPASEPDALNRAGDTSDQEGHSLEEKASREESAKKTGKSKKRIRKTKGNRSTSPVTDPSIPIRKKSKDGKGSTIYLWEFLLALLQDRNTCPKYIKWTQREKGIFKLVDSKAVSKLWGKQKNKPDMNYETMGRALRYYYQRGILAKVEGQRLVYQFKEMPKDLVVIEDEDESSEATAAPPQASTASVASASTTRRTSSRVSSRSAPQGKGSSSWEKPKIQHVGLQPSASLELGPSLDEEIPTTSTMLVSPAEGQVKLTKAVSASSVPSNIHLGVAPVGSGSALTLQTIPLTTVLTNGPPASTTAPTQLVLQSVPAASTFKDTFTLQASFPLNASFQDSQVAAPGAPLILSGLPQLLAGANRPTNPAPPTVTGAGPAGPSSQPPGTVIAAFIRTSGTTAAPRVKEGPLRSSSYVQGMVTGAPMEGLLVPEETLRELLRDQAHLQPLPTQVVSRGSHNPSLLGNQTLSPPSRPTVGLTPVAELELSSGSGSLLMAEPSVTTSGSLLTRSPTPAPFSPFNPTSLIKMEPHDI
# How it was run: as §1
# ELK4 = biological target: T3, ELK4 (Homo sapiens, UniProt P28324-2 1-405); settings: protein: recombinant; tags: N-terminal GST; dsDNA, one strand shown
# T3 sequence: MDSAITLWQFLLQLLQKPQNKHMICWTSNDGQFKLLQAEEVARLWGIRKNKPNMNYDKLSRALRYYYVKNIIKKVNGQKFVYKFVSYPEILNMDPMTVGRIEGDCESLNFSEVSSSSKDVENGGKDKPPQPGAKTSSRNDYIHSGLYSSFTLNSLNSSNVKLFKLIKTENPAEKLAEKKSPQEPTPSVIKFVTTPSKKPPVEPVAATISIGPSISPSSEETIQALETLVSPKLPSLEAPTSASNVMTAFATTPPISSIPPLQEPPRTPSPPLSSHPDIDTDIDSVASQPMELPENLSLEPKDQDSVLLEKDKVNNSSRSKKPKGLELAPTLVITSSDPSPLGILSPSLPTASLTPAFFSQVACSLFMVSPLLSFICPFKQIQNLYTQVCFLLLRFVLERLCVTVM
# How it was run: as §1
# ETV2 = biological target: T4, ETV2 (Homo sapiens, UniProt O00321 1-342); settings: protein: recombinant; tags: N-terminal GST; dsDNA, one strand shown
# T4 sequence: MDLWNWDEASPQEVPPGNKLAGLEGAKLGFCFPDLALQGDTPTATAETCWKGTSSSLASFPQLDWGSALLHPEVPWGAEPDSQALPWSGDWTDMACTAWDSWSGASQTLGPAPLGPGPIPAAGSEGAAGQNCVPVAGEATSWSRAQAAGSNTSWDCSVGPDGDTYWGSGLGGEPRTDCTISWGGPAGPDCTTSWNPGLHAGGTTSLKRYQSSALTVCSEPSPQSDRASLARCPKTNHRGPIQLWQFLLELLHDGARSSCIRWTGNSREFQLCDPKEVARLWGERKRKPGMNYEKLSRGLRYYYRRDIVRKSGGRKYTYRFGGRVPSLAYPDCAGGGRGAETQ
# How it was run: as §1
# ELF3 = biological target: T5, ELF3 (Homo sapiens, UniProt P78545 1-371); settings: protein: recombinant; tags: N-terminal GST; dsDNA, one strand shown
# T5 sequence: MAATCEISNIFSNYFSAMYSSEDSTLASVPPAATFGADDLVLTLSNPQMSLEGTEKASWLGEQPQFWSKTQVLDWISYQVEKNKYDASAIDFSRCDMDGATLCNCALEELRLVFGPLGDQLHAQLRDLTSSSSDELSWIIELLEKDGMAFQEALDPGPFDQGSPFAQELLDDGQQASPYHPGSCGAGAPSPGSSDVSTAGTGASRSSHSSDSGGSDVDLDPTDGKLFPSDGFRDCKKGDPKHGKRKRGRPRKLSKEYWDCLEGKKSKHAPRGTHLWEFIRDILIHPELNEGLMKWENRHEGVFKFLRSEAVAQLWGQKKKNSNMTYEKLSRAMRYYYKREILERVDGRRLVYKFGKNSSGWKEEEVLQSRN
# How it was run: as §1
# CRX = CRX (Homo sapiens, UniProt O43186 1-299); settings: protein: recombinant; tags: N-terminal GST; dsDNA, one strand shown
# Sequence of CRX (O43186 whole entry): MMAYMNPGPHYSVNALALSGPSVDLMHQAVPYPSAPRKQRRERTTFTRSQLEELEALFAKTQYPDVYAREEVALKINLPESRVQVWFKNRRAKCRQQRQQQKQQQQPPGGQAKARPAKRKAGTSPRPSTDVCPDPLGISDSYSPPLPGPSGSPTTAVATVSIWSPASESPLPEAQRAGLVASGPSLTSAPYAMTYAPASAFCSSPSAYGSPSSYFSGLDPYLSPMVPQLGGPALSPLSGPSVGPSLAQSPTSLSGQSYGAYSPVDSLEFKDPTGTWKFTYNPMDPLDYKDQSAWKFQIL
# How it was run: as §1
sequence,measurement,setting,value
TCTGCA,binding signal,FEV,"1.43 fold enrichment (6-mer frequency, TF over GST control)"
same,binding signal,ETV5,"1.36 fold enrichment (6-mer frequency, TF over GST control)"
same,binding signal,HSF1,"1.26 fold enrichment (6-mer frequency, TF over GST control)"
same,binding signal,SPIC,"1.36 fold enrichment (6-mer frequency, TF over GST control)"
same,binding signal,ELF4,"1.42 fold enrichment (6-mer frequency, TF over GST control)"
same,binding signal,ELK4,"1.43 fold enrichment (6-mer frequency, TF over GST control)"
same,binding signal,ETV2,"1.2 fold enrichment (6-mer frequency, TF over GST control)"
same,binding signal,ELF3,"1.36 fold enrichment (6-mer frequency, TF over GST control)"
same,binding signal,CRX,"1.25 fold enrichment (6-mer frequency, TF over GST control)"
